Source: PubChem BioAssay (National Center for Advancing Translational Sciences (NCATS))
An excerpt weighted towards active compounds, which were near 10% of everything screened.
Lamin A splicing = changes lamin A minigene splicing in HeLa cells | HeLa LMNA splicing GFP/RFP minigene ratio, 48 h | Potency, µM (titrated, usually from 46.1 µM), inactives show at the highest dose ratio change, negative = inhibition, most hits filed as inhibitors | 200,000 compounds, 0.01% hits | AID 1487; active = well fitted inhibition curve with a large enough effect in the signal ratio, with a control signal flat, not every such curve was filed as active; inconclusive = small, poorly fitted or top-dose-only effect, or effect the other way, or a change in a side signal; the % refers to the signal ratio; also: potency is read from the fitted curve at half-maximal effect
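Read-out is the ratio of GFP to DsRed2 object intensity, acquired by 488 nm laser-scanning cytometry on HeLa lamin A-EGFP minigene reporter cells. Compound incubation 48 hrs at 37 °C in Opti-MEM with 2% FBS; DMSO 0.5% final.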
HPGD inh = inhibitors of human 15-hydroxyprostaglandin dehydrogenase (HPGD); Potency, µM, for inactives: at the top dose activity change, negative = inhibition, most hits filed as inhibitors; 150,000 compounds, 4.3% hits; purified HPGD, NADH fluorescence kinetic, PGE2 substrate; P15428; AID 894; also: potency is read from the fitted curve at half-maximal effect
Target sequence (P15428 whole entry, looked up): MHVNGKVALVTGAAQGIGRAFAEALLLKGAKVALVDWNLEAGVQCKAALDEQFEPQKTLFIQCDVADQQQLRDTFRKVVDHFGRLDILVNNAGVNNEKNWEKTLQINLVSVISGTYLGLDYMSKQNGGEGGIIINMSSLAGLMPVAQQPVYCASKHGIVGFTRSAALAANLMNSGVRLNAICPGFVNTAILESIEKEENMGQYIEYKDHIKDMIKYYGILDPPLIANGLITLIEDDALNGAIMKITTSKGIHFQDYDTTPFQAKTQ
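20 nM HPGD preincubated 15 min at room temperature with compound in 50 mM Tris-HCl pH 8, 0.01% Tween 20. Started with 1 mM NAD+ and 30 uM prostaglandin E2; NADH fluorescence (360/450 nm) read 5 times over 30-s intervals, last minus first.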
ALDH1A1 block = ALDH1A1 (human) enzyme inhibition; P00352; Potency, µM (top dose mostly 75.3 µM), without a hit: at the highest dose activity, negative = inhibition, actives largely listed as inhibitors; Purified ALDH1A1, NADH fluorescence, propionaldehyde substrate; 220,000 compounds, 7.3% hits;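 also: potency is read from the fitted curve at half-maximal effect; plate controls were no enzyme wells and a reference inhibitor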
IMPase inh = cell-permeable inhibitors of inositol monophosphatase (IMPase) | inhibition (IP1 accumulation), % at 46.1 µM | P97697 | 120,000 tested, under 10 active | CHO-M1 cells, IP1 accumulation, HTRF TR-FRET ratio | AID 901; active = well fitted curve in the direction sought with a large enough effect in the signal ratio, not every such curve was filed as active; inconclusive = small, poorly fitted or top-dose-only effect, or a change in a side signal; inactive = no such curve, though single readings can be large or run the other way; the % refers to the signal ratio;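 also: cells stimulated with carbachol in lithium chloride buffer; plate controls were DMSO basal wells for no effect and reference inhibitor wells for full effect; higher means more IMPase inhibition seen as more IP1 and lower FRET ratio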
Target sequence (P97697 whole entry, looked up): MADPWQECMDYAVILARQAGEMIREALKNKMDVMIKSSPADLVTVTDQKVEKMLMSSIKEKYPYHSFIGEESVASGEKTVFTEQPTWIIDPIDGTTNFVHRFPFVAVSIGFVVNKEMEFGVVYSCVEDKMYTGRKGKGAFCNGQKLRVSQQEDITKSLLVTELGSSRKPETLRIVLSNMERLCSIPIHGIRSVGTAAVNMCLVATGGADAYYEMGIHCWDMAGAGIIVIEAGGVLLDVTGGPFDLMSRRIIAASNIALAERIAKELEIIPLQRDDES
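In this qHTS, compounds (final up to 46 uM) act on CHO-M1 cells that are then activated through the M1 receptor with carbachol, in pH 7.4 buffer containing 50 mM LiCl, for 30 min. IP1 accumulation is quantified by the IP-One immunoassay.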
Luc counter = Kinase-Glo luciferase inhibition (counter-screen); Kinase-Glo luciferase, ATP luminescence, 8 min; Potency, µM (doses to about 38.3 µM), inactives show at the top dose activity change, negative = inhibition, most hits filed as inhibitors; Q27757; 200,000 compounds, 0.28% hits; active = well fitted inhibition curve with a large enough effect; inconclusive = small, poorly fitted or top-dose-only effect; also: potency is read from the fitted curve at half-maximal effect; nearly all actives have a fitted effect of over 60% in size
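Luminescence was the read-out, taken after 8-minute incubation at ambient temperature. Luciferase turned over luciferin with 10 uM ATP in imidazole pH 7.2 buffer containing KCl, MgCl2, Tween 20 and BSA.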
PNC assembly inh = blocks assembly of the perinucleolar compartment; PC3M PTB-GFP, PNC prevalence imaging, 16 h; hits give low values; activity change (PNC), negative = inhibition, % at 10 µM; 140,000 compounds, 3.1% hits; AID 2417;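 active = readout at or below -70, meaning at least 70% loss of cells showing the perinucleolar compartment, a nuclear body marking cancer cells; inconclusive = readout between -30 and a set limit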;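 also: plate controls were DMSO wells for no effect and camptothecin positive control wells for full effect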
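PC3M cells stably expressing PTB-GFP, 750–1000 cells/well, treated 16 h at 37 °C with compound (23 nl of library stock), in duplicate. After paraformaldehyde fixation and Hoechst stain, imaged at 20x; PNC prevalence scored by image analysis.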
Active calls of the source: *; ? = inconclusive; nt = no result given; [ ] = another dose, or the depositor's remark. Unless noted, calls follow the shape of the dose curve; as a rule, active = well fitted inhibition curve with a large enough effect (not every such curve was filed as active); inconclusive = small, poorly fitted or top-dose-only effect, or another doubt; inactive = no such curve, though single readings can be large or run the other way. Unless noted, % is scaled to controls: 0 for no effect and ±100 for the full control effect.

SMILES	Lamin A splicing	HPGD inh	ALDH1A1 block	IMPase inh	Luc counter	PNC assembly inh
CCOC(=O)N1CCN(C(=O)c2ccc(OCC)cc2)CC1	9%[46 µM]	nt	2%	nt	-2%	nt
CCOC(=O)CC(=O)CSc1nc2sc(C)cc2c(=O)n1Cc1ccco1	5%	28µM*	0.56µM*	-16	3%	-13
CN(C)c1ccc(CNC(=O)CCn2c(=O)c3cccn3c3ccc(F)cc32)cc1	-5%[46 µM]	nt	nt	nt	nt	nt
COc1ccc(S(=O)(=O)Nc2nnc(C(C)C)s2)cc1	-1%	-15%	?	23	4%	?
c1ccc2c(c1)ncn2CCCOc1ccc2c(c1)CCC2	?	?	2%	9	3%	2
CC(=O)Nc1ccc(NC(=O)c2cccc3c2-c2ccccc2C3=O)cc1	nt	nt	-4%	nt	-1%	nt
CCOc1ccc(C(=O)N/N=C/c2cc(Cl)ccc2[N+](=O)[O-])cc1	8%	22µM*	-10%	nt	1%	7
Nc1nc(=O)c2[nH]cnc2n1O	nt	-8%	1%[13.5 µM]	nt	-1%[7.66 µM]	nt
Cc1nn(C(=O)c2ccccc2F)c(C)c1S(=O)(=O)N1CCOCC1	-12%[46 µM]	nt	nt	nt	nt	nt
Cc1cc(C(=O)COC(=O)C2=NNC(=O)CC2)c(C)n1-c1ccccc1	7%	-19%	16µM*	-1	14%	?
CCN(CC)c1ccc(/C=N/NC(=O)OC)c(O)c1	0%	?	?	7	-4%	?
COc1ccc(OC)c(-n2nnnc2SCC(=O)NCCc2ccccc2)c1	1%	-24%	1.3µM*	-6	-4%	?
O=C1c2cccnc2C(O)N1Cc1ccco1 (centres undefined)	-5%	5%	20µM*	11	3%	?
CCOC(=O)C1CCCN(C(=O)c2ccc3c(c2)N(Cc2cccc(Cl)c2)C(=O)c2ccccc2S3(=O)=O)C1 (centres undefined)	1%[46 µM]	nt	nt	nt	nt	nt
COc1ccc(OCc2ccc(C(=O)O)cc2)cc1	7%	-7%	12%	0	1%	32
CCCCc1nc2c(c3c1C[C@H](C)OC3)CN(C(=O)NCCc1c[nH]c3ccccc13)CC2	-5%[9.22 µM]	0%	14%[13.5 µM]	nt	-4%[7.66 µM]	nt
O=C(CSc1oc(-c2ccccc2)nc1S(=O)(=O)c1ccc(F)cc1)NCC1CCCO1 (centres undefined)	-6%	?	?	-4	-2%	-100*
Cc1c2cccc(Sc3ccccc3)c2c2c3c(cccc13)[S+](c1ccccc1)C2 (centres undefined)	nt	-8%	-10%[13.5 µM]	nt	-7%[7.66 µM]	nt
Cc1ccc(C(=O)N/C(=C\c2ccc(Cl)cc2)C(=O)NC2CCCCC2)cc1	nt	nt	nt	-3	nt	nt
Cc1ccc(CNC(=O)Cn2cc(C(=O)c3ccc(Cl)cc3)c(=O)c3ccc(C)nc32)cc1	8%[46 µM]	nt	nt	nt	nt	nt
O=C1C2C(C(=O)N1CCc1ccccc1)C1C=CC2C12CC2 (centres undefined)	-13%	-2%	?	8	-2%	-23
CCC(C)[C@H](NC(=O)NCc1ccco1)C(=O)OC (some centres undefined)	nt	nt	13µM*	nt	nt	nt
CSc1ncc(C(=O)Nc2cccc(C)c2C)c(-c2ccccc2)n1	7%[46 µM]	nt	nt	nt	nt	nt
CC(=O)n1nc(-c2cccc(C)c2)nc1SCC(=O)Nc1ccccc1	-9%	-18%	4%	-6	-1%	?
CCCC(C)C(=O)Nc1ccncc1 (centres undefined)	-8%	-10%	3%	-7	4%	-100*
SMILES	Lamin A splicing	HPGD inh	ALDH1A1 block	IMPase inh	Luc counter	PNC assembly inh
O=C(CSc1nnc(Cc2ccccc2)n1Cc1ccco1)NC1CCCC1	18%	-13%	22µM*	4	-2%	-4
CC1(C)CC(=O)C(C=NCCN2CCN(C3CC(=O)N(c4ccc(Br)cc4)C3=O)CC2)=C(O)C1 (centres undefined)	20%[46 µM]	nt	28µM*	nt	1%	nt
CCC(C)(C)NC(=O)C(c1ccc(C)cc1)N(Cc1ccco1)C(=O)Cn1nnc2ccccc21 (centres undefined)	-1%	-10%	-1%	-3	-5%	-100*
CC(C)(C)C1=CC=C(C(C)(C)C)C(=O)C1=O	nt	nt	1.6µM*	nt	nt	nt
CC(CC(=O)NC1CCCC1)c1ccccc1 (centres undefined)	-3%	2.5µM*	1%	-19	-3%	?
Cc1cc(C)n(-c2cc(N3CCN(C(=O)c4ccc(C(C)(C)C)cc4)CC3)ccc2[N+](=O)[O-])n1	?	-17%	?	11	1%	1
O=C(Oc1ccc(Br)cc1C(=S)N1CCCC1)c1ccccc1F	?	25µM*	11µM*	nt	-1%	-28
Cc1cc(C)n(CCc2nc3c4ccccc4n(CC#N)c(=O)n3n2)n1	16%	-9%	11µM*	-3	-2%	-13
COc1ccc(CCN2CC(C#N)=C3c4cc(OC)c(OC)cc4CCN3C2)cc1OC	-5%	7.1µM*	?	8	-3%	-7
COc1cccc([C@@H]2Oc3ccc(OC)cc3C(=O)[C@H]2OC(=O)NS(=O)(=O)c2ccc(C)cc2)c1	nt	-8%	4%	nt	0%	nt
COc1ccc(N2C(=O)CC(n3c(CCCCO)nc4ccccc43)C2=O)cc1 (centres undefined)	-5%	-18%	3.5µM*	-7	0%	-28
CCCOc1ccc(C(=O)C(CN2CCCC2)c2ccccc2)cc1 (centres undefined)	?	-3%	-7%	nt	3%	-113*
O=C(Cc1ccccc1)N/N=C/c1cc(Br)cc(Cl)c1O	nt	nt	7%	nt	-6%	nt
O=C1CC(N2CCN(c3ccccc3)CC2)C(=O)N1c1ccc2c(c1)OCCO2 (centres undefined)	-3%	0%	-14%	?	2%	0
O=C(CSc1ncccn1)N1CCN(Cc2ccccc2)CC1	1%	-4%	28µM*	5	-2%	?
O=C(Nc1cccc(Oc2ccc3c(c2)C(=O)NC3=O)c1)c1cccs1	4%	14µM*	2%	-6	-1%	15
CCCc1c(C)nc2ccc(OC)cc2c1SCCC(=O)O	-19%	?	-3%	nt	-3%	?
O=C(CSCC(=O)N1CCN(c2ccccc2)CC1)Nc1nc(-c2ccc(Cl)s2)cs1	?	-18%	?	11	3%	-108*
O=S(=O)(c1ccccc1)c1ccccc1/C=N\O	?	-27%	-1%	5	0%	-96*
CCOC(=O)c1cnc(NCc2ccc(OC)cc2OC)c2ccccc12	-13%[46 µM]	nt	nt	nt	nt	nt
Cc1nn(C)c2c1c(-c1ccccc1)cc(=O)n2Cc1ccccc1C#N	9%[46 µM]	nt	nt	nt	nt	nt
O=S(=O)(c1ccc(Br)cc1)N1CCCC1c1nc2ccccc2s1 (centres undefined)	?	-9%	-13%	7	5%	-100*
COCCNC(=O)[C@H](C)/C=C(\c1cccnc1)C(NC(=O)OCc1ccccc1)c1ccc(C(=O)OC)cc1 (some centres undefined)	nt	-7%	-4%	nt	0%	nt
CCC[C@@H]1C[C@@]1(CCC)[C@@H](NP(=O)(c1ccccc1)c1ccccc1)c1ccc(C(=O)OC)cc1	?	-15%	6%	nt	0%	36
O=C(c1cccc(F)c1)N1CCC2(CC1)CN(c1cccc(-c3ccccc3)c1)C2	nt	?	?	nt	0%	nt
COc1ccc(/C=C2/C(=O)N(CC3CCCO3)C(=S)N2C)c(OC)c1 (centres undefined)	8%	-18%	13µM*	2	1%	6
CC(=O)Nc1ccc(S(=O)(=O)NCC2CCC(C(=O)NCCC3=CCCCC3)CC2)cc1 (centres undefined)	1%	-29%	-1%	6	-1%	?
